Results on 18 sequences are retold here after the supplement of paper PMC6555819.

For the assay, the system named is RARg homodimer (NR concentration 270 nM). As to the kind of experiment: PBM binding z-score (relative to random genomic background probes); higher = stronger binding; sequences stand for … in GC…GCGATTGACAGCGTAGAATGAAGG
In outline:
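Binding z-scores take random background probes as their reference. They come from custom Agilent 4×180K protein-binding microarrays incubated 1 h with ligand-free nuclear receptor dimers, with antibodies against each partner (one per run) detecting binding. Scanned fluorescence was regression-normalized.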
In turn, AGAATGTGGTTATACGTAGATCAGGGAAGAAAGT displayed a PBM binding z-score of 0.305.

Consider GCTCGGAGGACAAGGTCAGAGCTTTGTCCGTAGA, for which the PBM binding z-score was found to be 3.6.

Regarding CGTCAAAGTTCAACTAAGGTAGCGTAAAGCACGC, the PBM binding z-score came out at 6.39.

CCTTACGGGTCAAGCTTATAGCACGGGTGGTACG gave a PBM binding z-score of 4.64.

Consider TTACCAAGGTGAGCTGAGGTCGTTGACCCAACTC, for which the PBM binding z-score turned out to be 0.471.

Sequence ATCTCGAGGTAAAGATAGTTCAGTGAATGCAAAT registered a PBM binding z-score of 0.829.

GCGACTGGGGCAAAGCAGGTTACCATAAGGTTGG displayed a PBM binding z-score of 0.712.

In the case of CCCTACGGGTCAAGGTTATAGCACGGGTGGTACG, the PBM binding z-score stood at 4.83.

In turn, TCATTTAGGTAATACAGGTGAAAGTCGGCATCTA gave a PBM binding z-score of 0.652.

As to CCTCGGAGGAGAACAGGAGGTCAGAGCTGCCAGA, the PBM binding z-score is 1.63.

As to CCTGCTAGGTCATCGTCAGCTAATCTACAGTATG, the PBM binding z-score turned out to be 5.07.

The sequence CGTCCATGGTCAATGCTAGGTCAGTGAAAGCATT returned a PBM binding z-score of 1.9.

As to AGAACGAGGGCCCGCTGAGTTGATAGCAGAGTAG, the PBM binding z-score is -0.722.

Consider CCGCGGAGGACAGAAGGTCAGAGCTGTCCGCTTT, for which the PBM binding z-score was 3.56.

For the sequence TCTTGTAGATCAAGCAGGTTATGAAAGCCTGAGT, the PBM binding z-score was -0.307.

Sequence ACTAGCAAGCCAAGGGTCACTCAAGATTAGTCCG registered a PBM binding z-score of 3.58.

Take CTACCAAGGTGAACAAGGTCGCTGATTACTATTC: the PBM binding z-score worked out at 1.55.

The sequence TCGAGTAGGTTACCAATGGGGTATTCAGCTTTCT returned a PBM binding z-score of 0.354.
